Several values for one entry are separate records, joined by “and”; a condition that tells them apart may be missing. Equal entries are not always repeated. Values without a mark were called inactive. Activity calls are given as the source filed them. Cut-off read from the data, not from the text of the source: active = inhibition above about 33%; inactive = the rest.

The assay is described as follows: compounds suppressing VP16-driven luciferase signal – cell-based, luminescence, high throughput, counter-screen for LRH-1 inverse agonist project (AID 651615). Conditions: Gal4-VP16 luciferase reporter cells, at 3.6 µM, active compounds read high.
Regarding `CCCC(=O)NC(c1ccc(C)cc1)c1ccc2cccnc2c1O` (stereo not given), the inhibition was 83.1% (active). With `Cc1nn(C(C)(C)C)c(C)c1/C=N/OC(=O)Nc1ccc(Cl)cc1` the figure was 88.7% (active); with `O=C(Nc1nc(-c2ccccc2)cs1)c1ccccc1NS(=O)(=O)c1ccc(F)cc1`, 79.3% (active). Then `CCCCCCCn1c2c(c(=N)c3c1CCC3)CCCC2`, with 98.2% (active); and `CC(=NNC(=S)Nc1ccccc1)c1ccccn1`, with 85.6% (active). Then `O=NN(CC(=O)NNc1ccccc1)CC(=O)NNc1ccccc1`, with 67.5% (active); and `CC1(C)N=C(N)N=C(N)N1CCCCc1ccccc1`, with 35.7% (active); and `Cc1ccc(/C=C/C(=O)c2c(C)cc(C)[nH]c2=O)cc1`, with 60.4% (active). For `COc1ccc(N=C(NN)c2ccc3ccccc3n2)cc1`, the inhibition is -96.2%.

Take `O=[N+]([O-])c1cc(CN2CCN(c3ccccc3)CC2)c(O)c2ncccc12`: the inhibition is 73.4% (active). With `N=C1C=CC(=C(c2ccc(N)cc2)c2ccc(N)cc2)C=C1` the figure was 88.5% (active). On to `C=C1C(=O)c2sccc2C(c2ccc(OC)c(OC)c2)C1COC(C)=O` (stereo not given), for which the inhibition was 82.4% (active).

As to `Cn1cnc([N+](=O)[O-])c1Sc1nc(N)nc2c1ncn2C1OC(CO)C(O)C1O` (stereo not given), the inhibition was 45.1% (active). Then `O=C(NC(Nc1nc2ccc([N+](=O)[O-])cc2s1)(C(F)(F)F)C(F)(F)F)c1cccnc1`, with 88.7% (active); and `CC(=NNC(=S)Nc1ccccc1Cl)c1ccccn1`, with 83.9% (active); and `CCN1/C(=C/c2ccc3cc(C)ccc3[n+]2CC)Sc2cc(C)c(C)cc21`, with 75.5% (active). For the molecule `O=C1[C@@H]2Cc3c([nH]c4ccccc34)C(c3ccc([N+](=O)[O-])cc3)N2C(=O)CN1C1CC1` (stereo not given in full), the inhibition was 75.7% (active). In the case of `Cc1ccc(-c2cn(-c3ccccc3)c3[n+]2CCCS3)cc1`, the inhibition was 64.2% (active) and 56.1% (active). With `CC(=O)Nc1ccc(SCC(=O)c2cc(C)n(Cc3cccs3)c2C)cc1` the figure was -31.9%. With `CN(Cc1cnc2nc(N)nc(N)c2n1)c1ccc(C(=O)NC(CCC(=O)O)C(=O)O)cc1` (stereo not given) the figure was 19.9%; with `COc1cccc(/C=N/Nc2ccc(C(=O)O)cc2)c1O`, 68.7% (active); with `c1ccc(-c2nn(-c3ccccc3)[n+](-c3ccccc3)n2)cc1`, 48.5% (active). With `Nc1nc(N)nc(-c2cc(O)ccc2O)n1` the figure was 57.1% (active). For `O=C(Nc1ccc([N+](=O)[O-])cc1)c1ccc(Cn2cc([N+](=O)[O-])cn2)cc1`, the inhibition is 74.4% (active).

As to `CCn1cc(/C=C/c2cc[n+](C)cc2)c2ccccc21`, the inhibition was 57.1% (active).

`c1ccc(-c2cccc(-c3ccccn3)n2)nc1`: the inhibition is 41.8% (active). Then `CCN1/C(=C/c2ccc3cccc(C)c3[n+]2CC)Sc2ccccc21`, with 80.5% (active). Then `CN(C)CCOc1ccc2c(c1)C(=O)C(=Cc1ncc([N+](=O)[O-])n1C)C2`, with 51.6% (active). Then `COc1ccc(C)cc1NC(=O)c1nnn(Cc2cccc(C(F)(F)F)c2)c1N`, with 60.3% (active); and `COc1cc(NS(C)(=O)=O)ccc1Nc1c2ccccc2nc2ccccc12`, with 78.8% (active); and `COc1cccc(/C=N/Nc2ncnc3scc(-c4ccccc4)c23)c1O`, with 65.1% (active).

As to `CCN1/C(=C/c2ccc3ccccc3[n+]2CC)C=Cc2ccccc21`, the inhibition was 89.3% (active). With `N=c1c2c(n(Cc3cccc(Cl)c3)c3c1CCC3)CCCC2` the figure was 85.4% (active). Then `CC(C)(O)C#Cc1ccc([C@@H]2C[C@H]3CN(c4ccccc4)C(=O)[C@]34CCCN24)s1`, with 88.8% (active); and `Oc1cccc2cc(Nc3ccccc3)cnc12`, with 88% (active); and `COc1ccccc1C(=O)Nc1nc(-c2ccc(S(=O)(=O)N3CCOCC3)cc2)cs1`, with 92.2% (active). With `Cc1ccc2ccc3cccnc3c2n1` the figure was 37.3% (active); with `CCCCCCCCCn1ccc(=N)cc1`, 85.9% (active); with `Cc1ccc2[nH]c3nc(N/N=C/c4cccc(O)c4)nnc3c2c1`, 69.8% (active).

As for `CC1(C)CC(N2CCN(Cc3ccccc3)CC2)=CC(=[N+]2CCCCC2)C1`, the inhibition is 74% (active).
